In all, about 340,000 compounds went through this assay and about 2,300 (0.68%) were called active. The sample holds actives, similar compounds and a random draw of the others, so the mix is not that of the screen. Unmarked numbers belong to inactive results. Cut-off read from the data, not from the text of the source: active = growth rescue above about 28% (passing the limit was not always enough); inconclusive = no clear call, values can overlap the other calls.
Assay: rescue of yeast from PfHsp40 toxicity, primary screen, S. cerevisiae, ATP luminescence (AID 504582);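 note: yeast W303a lacking pdr1 and pdr3 grown in galactose medium; growth measured after three days at 30 °C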
Settings: S. cerevisiae expressing PfHsp40, growth rescue, at 12.5 µM, stronger effect = higher value

| SMILES | growth rescue |
| --- | --- |
| CCCCC(C(=O)NC(C)(C)C)N(Cc1ccccc1)C(=O)c1snc(C(N)=O)c1N (stereo not drawn) | 59.5% (active) |
| O=C(NCCCN1CCOCC1)c1cc(-c2ccc(Cl)cc2)on1 | 0.597% |
| C#CCNc1nc(C(C)C)nc2c1nnn2Cc1ccccc1F | -0.851% |
| O=C(CSc1ccc(-c2ccc(-n3cccn3)cc2)nn1)Nc1ccc([N+](=O)[O-])cc1 | 0.191% |
| O=C(OCCN=C1NS(=O)(=O)c2ccccc21)c1cccc([N+](=O)[O-])c1 | 0.884% |
| Cn1cccc1/C=N/NC(=O)c1ccc(OC(F)(F)C(F)F)cc1 | -1.34% |
| COc1ccc(OCC(O)CNC(=O)Nc2ccc(Cl)cc2)cc1 (stereo not drawn) | -1.02% |
| CCCc1nc(SCC(=O)Nc2ccc(S(=O)(=O)N(C)C)cc2)c2ccccc2n1 | 56.5% (active) |
| Cc1nc(C(=O)N2CCCC(C(=O)c3ccc(Cl)cc3)C2)cs1 (stereo not drawn) | -0.97% |
| CCOC(=O)C(C)Oc1cccc2c(=O)n(CC(=O)NCCc3ccc(OC)c(OC)c3)ccc12 (stereo not drawn) | 0.594% |
| Cc1ccsc1-c1nc(CSCC(=O)NCCN2CCCC2)c(C)o1 | 35.6% (active) |
| C#CCOCCOCCOCCNc1nc(N2CCN(C(=O)CCCCCCCCCCNC(=O)[C@H]([C@@H](C)CC)n3cc(CCCCN=C(N)N)nn3)CC2)nc(N2CCN(C(=O)CCCCCCCCCCNC(=O)[C@H](CO)n3cc(CCCSC)nn3)CC2)n1 | 29.5% (active) |
| CC(C)C[C@@H](COc1ccccc1)N1CCN(CC(C)C)CCC1=O | 0.09% |
| CC(NC(=O)c1ccco1)C(=O)Nc1nc(-c2ccccn2)cs1 (stereo not drawn) | -0.236% |
| COc1ccc(NC(=O)C/C(C)=N/NC(=O)c2cnccn2)cc1Cl | -1.24% |
| CC(C)CNC(=O)COC(=O)/C=C/c1ccccc1[N+](=O)[O-] | -0.287% |
| Cc1ccc(NC(=O)COc2ccc(/C=N\NC(=O)c3cccnc3)cc2)cc1C | -0.012% |
| CSc1sc(C(=O)NC(=O)NCc2cccnc2)c(C)c1-c1ccon1 | -0.426% |
| CC(C)(C)CC(C)(C)NCC(O)COCCOc1ccc(Br)cc1 (stereo not drawn) | 0.077% |
| O=C(CSc1n[nH]c(-c2cccnc2)n1)Nc1ccc(Cl)cc1 | -2.05% |
| CC1CCCN(CC(O)COCc2ccccc2)C1 (stereo not drawn) | -0.272% |
| CC1=CC(C)(C)NC(=S)N1NC(=O)c1ccccc1Cl | 0.305% |
| COCc1c(N)c(C)nc(Cl)c1C#N | 51% (active) |
| COC(=O)/C=C\C(=O)Nc1cccc([N+](=O)[O-])c1 | 233% (active) |
| CCCc1nc2scc(-c3ccc(C)cc3)c2c(=O)n1N | 0.943% |
| CN1c2ccc([N+](=O)[O-])cc2C(C)(C)C12C=Cc1cc(C(=O)O)ccc1O2 (stereo not drawn) | 200% (active) |
| CCOC(=O)CSc1nnc(CNC(=O)c2cccs2)n1-c1ccccc1 | -0.612% |
| O=C(O)CN1c2cccc3cccc(c23)S1(=O)=O | 0.021% |

Reference: PubChem BioAssay AID504582 (Broad Institute, 2011)
